# In PubChem BioAssay (NCATS):
# Values joined by “and” are separate entries in the source; they are usually repeats but may differ in a detail not shown here. Equal entries are not always repeated. Results filed as inconclusive are left out. Entries that show only a call come without a potency. Active and inactive are the calls of the source. Unless noted, the call rests on the fitted dose curve; in most records, active means well fitted curve in the direction sought with a large enough effect; inconclusive means small, poorly fitted or top-dose-only effect, or another doubt; inactive means no such curve, though single readings can be large; an effect the other way counts as inactive or inconclusive.
# Legend:
# [1] = molecular target: Calcium and integrin-binding protein 1 (Homo sapiens) (UniProt Q99828); assay: Primary qHTS for Identification of Calcium Integrin Binding Protein 1 (CIB1) Competitor (AID 1508620);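 further: GST tagged CIB1 binding a fluorescein labelled alphaIIb integrin peptide tracer; top concentration of the series differs between compounds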
# In short: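 CIB1-GST (1 uM final) and compound incubated 15 min at room temperature before adding FITC-alphaIIb peptide tracer (100 nM final). Competition for binding read by fluorescence polarization (ex 480, em 540) after another 15 min at room temperature.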
# [2] = molecular target: Cytochrome P450 2D6 (Homo sapiens) (UniProt P10635); assay: Cytochrome P450 family 2 subfamily D member 6 (CYP2D6) small molecule antagonists: luciferase biochemical (cell-free) qHTS assay (AID 1645840; active means well fitted curve in the direction sought with a large enough effect in the repeat runs; an effect the other way counts as inactive or inconclusive; further: nearly all actives have a fitted effect of over 55% in size; further: potency means the concentration at half of the fitted maximal effect)
# In short: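 P450-Glo luminescent screen: recombinant CYP2D6 enzyme–proluciferin substrate mix preincubated with compound 10 min at room temperature, then NADPH regeneration added for 1 h at room temperature. Detection reagent added for 20 min; luciferin light read as relative luminescence units.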
# [3] = Primary qHTS for inhibitors of nuclear receptor binding SET domain protein 2 (NSD2) in an isogenic RCH-ACV NSD2 p.E1099K mutant (9B) (AID 1645876); further: nearly all actives have a fitted effect of over 70% in size; further: potency means the concentration at half of the fitted maximal effect
# [4] = Primary qHTS for inhibitors of nuclear receptor binding SET domain protein 2 (NSD2) in an RCH-ACV wild type WT cells (2C) (AID 1645877); further: nearly all actives have a fitted effect of over 70% in size; further: potency means the concentration at half of the fitted maximal effect
# [5] = molecular target: Catechol O-methyltransferase (Homo sapiens) (UniProt P21964); assay: Confirmatory Screen for Target Class Profiling of Small Molecule Inhibitors of Methyltransferases (AID 1745852); conditions: MTase-Glo luminescence, SAH detection, recombinant enzyme; measured here: COMT max response; stronger effect = lower value
# [6] = molecular target: Cytochrome P450 3A4 (Homo sapiens) (UniProt P08684); assay: Cytochrome P450 family 3 subfamily A member 4 (CYP3A4) small molecule antagonists: luciferase qHTS assay (AID 1645841; active means well fitted curve in the direction sought with a large enough effect in the repeat runs; an effect the other way counts as inactive or inconclusive; further: nearly all actives have a fitted effect of over 45% in size)
# In short: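 Luminescent CYP3A4 activity readout: compounds plus enzyme-substrate mix 10 min at room temperature, reaction started with NADPH regenerating system for 1 h, stopped with detection reagent, read after 20 min. Ketoconazole served as control.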
# [7] = molecular target: N-terminal Xaa-Pro-Lys N-methyltransferase 1 (Homo sapiens) (UniProt Q9BV86); assay: Confirmatory qHTS for Inhibitors of N-terminal methyltransferase 1 (NTMT1): MTaseGlo Assay (AID 1645874);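 further: luminescence from SAH made as NTMT1 methylates SPKRIA peptide using SAM; series mostly up to about 100 µM; nearly all actives have a fitted effect of over 65% in size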
# In short: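 Preincubation of NTMT1 (125 nM) plus SAM (100 uM) with test compounds lasted 15 min; methylation of 1 uM SPKRIA then proceeded 30 min in the dark at room temperature. Luciferase signal reported SAH produced.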
# [8] = molecular target: Cytochrome P450 2C9 (Homo sapiens) (UniProt P11712); assay: Cytochrome P450 family 2 subfamily C member 9 (CYP2C9) small molecule antagonists: luciferase biochemical (cell-free) qHTS assay (AID 1645842; active means well fitted curve in the direction sought with a large enough effect in the repeat runs; an effect the other way counts as inactive or inconclusive; further: series mostly up to about 57 µM; nearly all actives have a fitted effect of over 55% in size)
# In short: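 Luminescence, after 20 min with luciferin detection reagent, reflected CYP2C9 turnover during a 1 h NADPH-driven reaction at 37C. Enzyme-substrate mix contained 0.4% bovine serum albumin and was preincubated with compound 10 min at room temperature.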
# Sequence of Calcium and integrin-binding protein 1 (Homo sapiens) (Q99828 whole entry, looked up): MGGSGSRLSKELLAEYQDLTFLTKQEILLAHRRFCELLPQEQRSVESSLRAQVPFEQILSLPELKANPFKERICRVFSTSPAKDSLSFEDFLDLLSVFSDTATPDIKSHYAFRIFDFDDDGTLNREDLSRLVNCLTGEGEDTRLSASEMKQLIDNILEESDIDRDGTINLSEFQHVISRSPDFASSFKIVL
# Sequence of Cytochrome P450 2D6 (Homo sapiens) (P10635 whole entry, looked up): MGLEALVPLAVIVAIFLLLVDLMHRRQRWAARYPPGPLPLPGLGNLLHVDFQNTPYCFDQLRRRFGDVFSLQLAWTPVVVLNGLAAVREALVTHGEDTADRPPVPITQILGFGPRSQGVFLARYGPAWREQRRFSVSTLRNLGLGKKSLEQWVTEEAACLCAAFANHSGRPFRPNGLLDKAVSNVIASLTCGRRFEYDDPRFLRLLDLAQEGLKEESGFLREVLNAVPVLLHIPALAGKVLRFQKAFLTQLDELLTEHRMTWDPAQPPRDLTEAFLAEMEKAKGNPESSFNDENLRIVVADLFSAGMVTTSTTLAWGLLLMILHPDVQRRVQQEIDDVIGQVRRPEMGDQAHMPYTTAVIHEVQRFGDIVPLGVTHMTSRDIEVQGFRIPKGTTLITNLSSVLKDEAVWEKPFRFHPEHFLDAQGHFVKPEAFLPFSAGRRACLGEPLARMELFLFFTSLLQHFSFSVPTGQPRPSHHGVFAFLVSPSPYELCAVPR
# Sequence of Catechol O-methyltransferase (Homo sapiens) (P21964 whole entry, looked up): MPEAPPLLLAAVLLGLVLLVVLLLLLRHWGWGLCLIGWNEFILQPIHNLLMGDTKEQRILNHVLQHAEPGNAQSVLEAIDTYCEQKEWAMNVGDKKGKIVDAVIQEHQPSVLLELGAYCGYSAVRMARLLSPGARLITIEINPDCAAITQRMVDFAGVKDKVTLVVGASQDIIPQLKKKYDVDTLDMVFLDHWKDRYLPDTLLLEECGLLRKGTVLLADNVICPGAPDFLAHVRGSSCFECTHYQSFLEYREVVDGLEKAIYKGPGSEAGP
# Sequence of N-terminal Xaa-Pro-Lys N-methyltransferase 1 (Homo sapiens) (Q9BV86 whole entry, looked up): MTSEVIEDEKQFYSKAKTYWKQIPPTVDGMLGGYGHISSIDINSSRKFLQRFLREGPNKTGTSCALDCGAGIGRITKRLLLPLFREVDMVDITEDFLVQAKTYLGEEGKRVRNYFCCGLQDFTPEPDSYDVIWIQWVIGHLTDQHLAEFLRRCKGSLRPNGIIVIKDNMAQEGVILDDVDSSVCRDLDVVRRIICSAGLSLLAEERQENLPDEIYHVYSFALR
# Sequence of Cytochrome P450 2C9 (Homo sapiens) (P11712 whole entry, looked up): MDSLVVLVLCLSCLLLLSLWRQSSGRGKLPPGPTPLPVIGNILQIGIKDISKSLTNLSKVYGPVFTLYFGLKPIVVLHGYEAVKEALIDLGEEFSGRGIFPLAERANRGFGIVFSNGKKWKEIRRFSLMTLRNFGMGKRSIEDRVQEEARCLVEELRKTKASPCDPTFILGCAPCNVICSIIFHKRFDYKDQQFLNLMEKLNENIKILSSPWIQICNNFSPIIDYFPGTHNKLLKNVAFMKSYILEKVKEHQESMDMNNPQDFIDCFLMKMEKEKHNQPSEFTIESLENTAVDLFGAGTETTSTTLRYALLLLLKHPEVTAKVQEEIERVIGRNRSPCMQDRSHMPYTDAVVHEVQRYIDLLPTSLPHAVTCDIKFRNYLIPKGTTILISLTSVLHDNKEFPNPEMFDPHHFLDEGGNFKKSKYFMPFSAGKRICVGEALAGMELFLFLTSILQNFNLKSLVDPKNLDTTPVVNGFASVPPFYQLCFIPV
# Sequence of Cytochrome P450 3A4 (Homo sapiens) (P08684 whole entry, looked up): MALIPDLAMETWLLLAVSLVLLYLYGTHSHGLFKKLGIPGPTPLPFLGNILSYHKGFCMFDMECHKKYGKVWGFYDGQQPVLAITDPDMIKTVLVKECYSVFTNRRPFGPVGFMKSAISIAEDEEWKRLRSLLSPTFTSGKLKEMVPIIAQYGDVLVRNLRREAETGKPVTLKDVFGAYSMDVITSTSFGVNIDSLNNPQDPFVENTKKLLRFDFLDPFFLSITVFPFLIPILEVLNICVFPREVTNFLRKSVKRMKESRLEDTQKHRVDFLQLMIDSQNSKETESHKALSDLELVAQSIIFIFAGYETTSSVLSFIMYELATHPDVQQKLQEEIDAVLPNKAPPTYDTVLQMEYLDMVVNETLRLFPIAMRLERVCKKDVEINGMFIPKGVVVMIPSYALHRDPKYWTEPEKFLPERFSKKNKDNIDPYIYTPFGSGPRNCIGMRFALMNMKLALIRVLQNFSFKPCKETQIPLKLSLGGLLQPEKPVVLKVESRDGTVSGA
smiles,measurement,setting,value
Nc1nc(-n2cc(C(=O)O)c(=O)c3cc(F)c(N4CC(O)C4)c(Cl)c32)c(F)cc1F,Potency,[1],inactive
same,Potency,[2],inactive
same,Potency,[3],inactive
same,Potency,[4],inactive
same,activity,[5],-21.4%
CCOCc1cc(OC)c(-c2ccc(C[C@H](NC(=O)c3c(F)cccc3F)C(=O)O)cc2)c(OC)c1,Potency,[1],inactive
same,Potency,[2],inactive
same,Potency,[3],inactive
same,Potency,[4],inactive
N#Cc1cc(F)cc(-c2nc(-c3ccccn3)no2)c1,Potency,[1],inactive
same,Potency,[2],10.7 µM (active)
same,Potency,[3],inactive
same,Potency,[4],inactive
CN(C)c1nc(NC2CCC(NCCc3ccc(Br)cc3OC(F)(F)F)CC2)nc2ccccc12 (configuration not stated),Potency,[1],inactive
same,Potency,[2],2.68 µM (active)
same,Potency,[3],3.65 µM (active)
same,Potency,[4],2.58 µM (active)
same,activity,[5],-10.3%
CC(C)[C@@H]1C(=O)N(S(C)(=O)=O)[C@@H]2CCN(C(=O)/C=C/CN3CCCCC3)[C@H]21,Potency,[1],inactive
same,Potency,[2],inactive
same,Potency,[3],inactive
same,Potency,[4],inactive
Cc1ccc(NC(=O)C(=O)NC2CC(C)(C)NC(C)(C)C2)cc1,Potency,[1],inactive
same,Potency,[2],inactive
same,Potency,[3],inactive
same,Potency,[4],inactive
CCCCOC(=O)NC(=O)C1c2ccccc2Oc2ccccc21,Potency,[1],inactive
same,Potency,[2],inactive
same,Potency,[3],inactive
same,Potency,[4],inactive
CCCCNc1ccc(-c2ccc(CN3CCOCC3)cn2)c(NC2CCC(O)CC2)c1 (configuration not stated),Potency,[6],inactive
Cc1cnc(Nc2ccc(F)cc2Cl)nc1-c1c[nH]c(C(=O)NC(CO)c2cccc(Cl)c2)c1 (configuration not stated),Potency,[1],inactive
same,Potency,[7],inactive
same,Potency,[3],8.33 µM (active)
same,Potency,[4],2.3 µM (active)
Nc1ncnc2c1nc(N)n2[C@@H]1O[C@H](CO)[C@@H](O)[C@H]1O,Potency,[1],inactive
same,Potency,[7],inactive
same,Potency,[3],1.45 µM (active)
same,Potency,[4],0.649 µM (active)
Cc1c(C(=O)N2CCOc3ccc(-c4ccc(N)nc4)cc3C2)ccc(S(C)(=O)=O)c1F,Potency,[1],inactive
same,Potency,[8],inactive
same,Potency,[3],817 nM (active) and 1.32 µM (active)
same,Potency,[4],1.83 µM (active) and 3.32 µM (active)
COc1cc(C(=O)NC2CCN(C)CC2)ccc1Nc1ncc2c(n1)N(C1CCCC1)CC(F)(F)C(=O)N2C,Potency,[1],inactive
same,Potency,[8],inactive
same,Potency,[3],0.0205 µM (active)
same,Potency,[4],0.0325 µM (active)
same,activity,[5],-24%
C=C(C(=O)O)C1CC2=C(C)CCCC2(C)C[C@@H]1O (some centres not stated),Potency,[1],inactive
same,Potency,[3],inactive
CO[C@H]1/C=C/[C@@](C)(O)/C=C/C(=O)O[C@H](C)[C@@H](C)CC/C=C/1C,Potency,[1],inactive
same,Potency,[3],14.2 µM (active)
